About 2,000 (36%) of roughly 5,500 compounds were called active. Inconclusive results (about 18%) are left out. Rule as the data show it: active = normalized growth mostly below about 0.91 (no sharp cut-off); inconclusive = no clear call, values can overlap the other calls; inactive = mostly above about 0.92. The list shows a part of the results.
Assay: chemical genetic growth profiling, strain panel (AID 1159580);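 also: tested at 20 µM; growth read once vehicle control cultures reached saturation at 30 °C; 1 = growth at the plate median or of vehicle wells; lower values mean less growth of the strain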
Conditions: S. cerevisiae deletion strains, growth OD

Measured: normalized growth

COc1ccc(OC)c(-c2ccn[nH]2)c1OCc1ccccc1
inactive: locus YAR019C, strain CDC15, stronger effect = lower value 0.995 | locus YBL105C, strain PKC1, stronger effect = lower value 0.998 | locus YBR135W, strain CKS1, stronger effect = lower value 0.994 | locus YBR136W, strain MEC1, stronger effect = lower value 0.987 | locus YBR160W, strain CDC28, stronger effect = lower value 0.994 | locus YDL017W, strain CDC7, stronger effect = lower value 0.997 | locus YDL028C, strain MPS1, stronger effect = lower value 0.974 | locus YDL101C, strain DUN1, stronger effect = lower value 0.979 | locus YDL108W, strain KIN28, stronger effect = lower value 0.987 | locus YDL132W, strain cdc53, stronger effect = lower value 0.987 | locus YDL214C, strain PRR2, stronger effect = lower value 0.893 | locus YDR052C, strain DBF4, stronger effect = lower value 0.989 | locus YDR054C, strain cdc34, stronger effect = lower value 0.985 | locus YDR226W, strain ADK1, stronger effect = lower value 0.998 | locus YDR477W, strain SNF1, stronger effect = lower value 0.905 | locus YER123W, strain YCK3, stronger effect = lower value 0.762 | locus YER133W, strain GLC7, stronger effect = lower value 0.886 | locus YFL009W, strain cdc4, stronger effect = lower value 0.998 | locus YFL029C, strain CAK1, stronger effect = lower value 0.995 | locus YFR003C, strain YPI1, stronger effect = lower value 0.993 | locus YFR019W, strain FAB1, stronger effect = lower value 0.832 | locus YFR028C, strain CDC14, stronger effect = lower value 0.993 | locus YGR040W, strain KSS1, stronger effect = lower value 0.874 | locus YGR052W, strain FMP48, stronger effect = lower value 0.948 | locus YGR092W, strain DBF2, stronger effect = lower value 0.864 | locus YHR030C, strain SLT2, stronger effect = lower value 0.986 | locus YHR079C, strain IRE1, stronger effect = lower value 0.999 | locus YHR082C, strain KSP1, stronger effect = lower value 0.974 | locus YHR205W, strain SCH9, stronger effect = lower value 0.97 | locus YIL147C, strain SLN1, stronger effect = lower value 0.97 | locus YJL095W, strain BCK1, stronger effect = lower value 0.953 | locus YJL128C, strain PBS2, stronger effect = lower value 0.981 | locus YJL157C, strain FAR1, stronger effect = lower value 0.887 | locus YJR016C, strain ILV3, stronger effect = lower value 1 | locus YJR066W, strain TOR1 (second series), stronger effect = lower value 0.808 | locus YJR066W, strain TOR1, stronger effect = lower value 0.96 | locus YKL048C, strain ELM1, stronger effect = lower value 0.948 | locus YKL067W, strain YNK1, stronger effect = lower value 0.907 | locus YKL101W, strain HSL1, stronger effect = lower value 0.926 | locus YKL193C, strain SDS22, stronger effect = lower value 0.989 | locus YKL203C, strain TOR2, stronger effect = lower value 0.953 | locus YLR113W, strain HOG1, stronger effect = lower value 1.01 | locus YLR133W, strain CKI1, stronger effect = lower value 0.924 | locus YLR403W, strain SFP1, stronger effect = lower value 0.883 | locus YML070W, strain DAK1, stronger effect = lower value 0.877 | locus YMR001C, strain CDC5, stronger effect = lower value 0.993 | locus YMR205C, strain PFK2 (second series), stronger effect = lower value 0.908 | locus YMR277W, strain FCP1, stronger effect = lower value 0.993 | locus YNL006W, strain LST8, stronger effect = lower value 0.985 | locus YNL020C, strain ARK1, stronger effect = lower value 0.903 | locus YNL161W, strain CBK1, stronger effect = lower value 0.995 | locus YNL183C, strain NPR1, stronger effect = lower value 0.969 | locus YNL207W, strain RIO2, stronger effect = lower value 0.997 | locus YNL222W, strain SSU72, stronger effect = lower value 1 | locus YNL307C, strain MCK1 (second series), stronger effect = lower value 0.922 | locus YOL078W, strain AVO1, stronger effect = lower value 0.994 | locus YOL136C, strain PFK27, stronger effect = lower value 0.908 | locus YOR061W, strain CKA2, stronger effect = lower value 0.871 | locus YOR119C, strain RIO1, stronger effect = lower value 0.936 | locus YOR231W, strain MKK1, stronger effect = lower value 0.992 | locus YOR329C, strain SCD5, stronger effect = lower value 0.999 | locus YPL031C, strain PHO85, stronger effect = lower value 0.87 | locus YPL153C, strain RAD53, stronger effect = lower value 0.869 | locus YPL204W, strain HRR25, stronger effect = lower value 0.892 | locus YPL209C, strain IPL1, stronger effect = lower value 0.994 | locus YPL256C, strain CLN2, stronger effect = lower value 1.02 | locus YPR025C, strain CCL1, stronger effect = lower value 0.994 | locus YPR106W, strain ISR1, stronger effect = lower value 1 | locus YPR111W, strain DBF20, stronger effect = lower value 0.999 | strain NNK1, stronger effect = lower value 0.994 | strain TSCII, stronger effect = lower value 0.992
